NCOA1 inh = human NCOA1 inhibition; HEK293 GAL4-SRC1 luciferase reporter, luminescence; inhibition, % at 3.6 µM; 0.12% of 360,000 active; AID 588354;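 active means inhibition above the campaign mean plus 3 SD, with each screening campaign given its own cutoff, cut at about 60% in these data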
SRC3 inh = inhibits human SRC3 coactivator; AID 588352; 0.17% of 360,000 active; Q9Y6Q9; inhibition, % at 3.6 µM; HEK293 GAL4-SRC3 luciferase reporter, luminescence;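 active means inhibition above a per-campaign cutoff, the mean of all compounds plus 3 SD, cut at about 60% in these data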;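 further: higher means less SRC3-driven luciferase light from the GAL4 reporter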
NCOA2 inhibitor = human SRC2 (NCOA2) inhibition; HEK293 GAL4-SRC2 luciferase reporter, luminescence; inhibition, % at 9 µM; 0.17% of 370,000 active; AID 651957;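 active means inhibition above the mean inhibition of all tested compounds plus 3 SD, set per campaign, cut at about 52% in these data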
NR5A2 inv ag = inverse agonists of human LRH-1 (NR5A2) | HEK293T StAR-luciferase reporter, LRH-1 transfected, 24 h | inhibition, % at 3.6 µM | 0.13% of 360,000 active | AID 602396;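 active means inhibition above the mean inhibition of all tested compounds plus 3 SD, cut at about 73% in these data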
GalR3 antagonist = human GalR3 antagonism; O60755; HEK293 GalR3-CNG cAMP membrane potential fluorescence; galR3 body fused to GalR1 C-terminus; inhibition, % at 3 µM; 0.44% of 360,000 active; AID 651719;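 active means inhibition above the screen-wide average plus 3 SD, cut at about 13% in these data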;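 further: forskolin and galanin both at EC90 stimulate the cells; cAMP rise reported by CNG channel membrane potential dye signal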
Target sequence (O60755 1-299 limits assumed): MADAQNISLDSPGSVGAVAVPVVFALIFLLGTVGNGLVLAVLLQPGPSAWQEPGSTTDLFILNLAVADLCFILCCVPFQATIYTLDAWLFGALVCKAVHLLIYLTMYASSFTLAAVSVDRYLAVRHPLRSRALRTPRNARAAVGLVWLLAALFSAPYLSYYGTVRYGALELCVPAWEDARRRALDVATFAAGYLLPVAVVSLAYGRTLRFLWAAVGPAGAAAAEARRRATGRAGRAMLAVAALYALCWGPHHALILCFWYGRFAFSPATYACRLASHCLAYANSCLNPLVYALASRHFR
COUP-TFII inh = inhibitors of human COUP-TFII (NR2F2); HEK293T NGFI-A luciferase reporter, luminescence; inhibition, % at 8.6 µM; 0.7% of 370,000 active; AID 686940;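 active means inhibition above a per-plate cutoff, mean inhibition of test wells between control levels plus 3 SD, cut at about 38% in these data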;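 further: cells cotransfected with COUP-TFII expression vector driving the NGFI-A reporter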
VP16 Luc counter = inhibits VP16 reporter, flagging COUP-TFII antagonist hits; shares compounds with COUP-TFII inh; HEK293 Gal4-VP16 luciferase reporter, luminescence; inhibition, % at 8.5 µM; 25% of 2,500 active; in the data active means inhibition above about 13%
COUP-TFII conf = confirmation of human COUP-TFII (NR2F2) inhibitors | HEK293 NGFI-A luciferase reporter, luminescence | 45% of 2,500 active | shares compounds with COUP-TFII inh | inhibition, % at 8.5 µM;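 active means mean inhibition over three repeats above a set limit taken from the earlier primary screen, cut at about 38% in these data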
Large screens that a line does not name were inactive (follow-up assays come after a bar, where shown). Only some compounds are listed: those with a hit (about 1.1% of all), similar ones and a draw of the others.

O=C(NC1CCCCC1)N1Cc2cc(Br)ccc2-n2nncc2C1	none (no result: NCOA1 inh, SRC3 inh, NR5A2 inv ag)
CNC(=O)Nc1ccc(C(=O)N/N=C\C23CC[C@@H](O)CC2(O)CC[C@@H]2[C@@H]3CCC3(C)C(C4=CC(=O)OC4)CCC23O)cc1 (some centres not stated)	none
C[C@]12CC[C@H](O)C[C@H]1CC[C@@H]1[C@@H]2C[C@@H](O)[C@]2(C)[C@@H](C3=CC(=O)OC3)CC[C@]12O	SRC3 inh 75.1, NR5A2 inv ag 102.8, COUP-TFII inh 80.7 | VP16 Luc counter 29.3 | COUP-TFII conf 58.5
COC1C(O)C(C)OC(OC2CCC3(C)C(CCC4C3C(O)CC3(C)C(C5=CC(=O)OC5)CCC43O)C2)C1O (configuration not stated)	NCOA1 inh 87.4, SRC3 inh 90.1, NCOA2 inhibitor 57.7, NR5A2 inv ag 100.8, GalR3 antagonist 27.7, COUP-TFII inh 76.6 | VP16 Luc counter 53.9 | COUP-TFII conf 78.9
CC(N)C(=O)NC1C2C(=C(O)CC(O)C2O)C(=O)OC1(C)C(Cl)Cl (configuration not stated)	NCOA1 inh 93.3, SRC3 inh 91.0, NCOA2 inhibitor 64.5, NR5A2 inv ag 96.8, COUP-TFII inh 76.4 | VP16 Luc counter inactive | COUP-TFII conf 57.0
CC12CCC(O)CC1CCC1C2CCC2(C)C(C3=CC(=O)OC3)CCC12O (configuration not stated)	NCOA1 inh 82.1, SRC3 inh 83.9, NR5A2 inv ag 98.7, GalR3 antagonist 30.0, COUP-TFII inh 71.6 | VP16 Luc counter 45.3 | COUP-TFII conf 71.6
CC(=O)O[C@H]1C[C@@H]2OC3C=C(C)CCC3(C)[C@@]1(C)[C@@]21CO1 (some centres not stated)	NCOA1 inh 94.2, SRC3 inh 92.3, NCOA2 inhibitor 69.0, NR5A2 inv ag 97.4, COUP-TFII inh 76.7 | VP16 Luc counter 16.0 | COUP-TFII conf 72.1
C[C@]12CC[C@H](O)C[C@H]1CC[C@@H]1[C@@H]2CC[C@]2(C)[C@@H](C3=CC(=O)OC3)CC[C@]12O	NCOA1 inh 82.6, SRC3 inh 84.9, NR5A2 inv ag 102.1, GalR3 antagonist 26.4, COUP-TFII inh 77.0 | VP16 Luc counter 46.6 | COUP-TFII conf 73.5
CN1c2ccc(Br)cc2[C@@H]2NCC[C@@H]2[C@@H]1CO	none (no result: NCOA1 inh, SRC3 inh, NR5A2 inv ag, GalR3 antagonist)
Cc1c(P(=S)(c2ccccc2)c2ccccc2)c2ccccc2n1C	none (no result: NCOA1 inh, SRC3 inh, NCOA2 inhibitor, NR5A2 inv ag, GalR3 antagonist)
C[C@@H]1O[C@@H](O[C@H]2C[C@@H](O)[C@]3(CO)[C@@H]4C(CC[C@]3(O)C2)[C@@]2(O)CC[C@H](C3COC(=O)C3)[C@@]2(C)C[C@H]4O)[C@H](O)[C@H](O)[C@H]1O (some centres not stated)	SRC3 inh 67.3, NR5A2 inv ag 98.7, GalR3 antagonist 15.9, COUP-TFII inh 63.9 | VP16 Luc counter 13.6 | COUP-TFII conf 57.7
Brc1ccc2c(c1)-n1nncc1CNC2	none (no result: NCOA1 inh, SRC3 inh, NR5A2 inv ag)
C=C1C(=O)O[C@@H]2C[C@@H](C)[C@@H]3C=CC(=O)[C@@]3(C)[C@@H](OC(=O)CC(=O)O[C@H]3[C@@H]4C(=C)C(=O)O[C@@H]4C[C@@H](C)[C@@H]4C=CC(=O)[C@]43C)[C@H]12	NCOA1 inh 66.3, SRC3 inh 74.1, NCOA2 inhibitor 93.5, NR5A2 inv ag 87.5, COUP-TFII inh 97.9 | VP16 Luc counter 96.4 | COUP-TFII conf 108.6
Fc1ccc2nc(-c3ccc(CN4CCC(n5nnc6ccccc65)CC4)cc3)c(-c3ccccc3)nc2c1	none (no result: NCOA1 inh, SRC3 inh, NR5A2 inv ag)
O=C(CNCc1c(F)cccc1F)N1CCC2(CC1)OCCO2	none (no result: NCOA1 inh, SRC3 inh, NR5A2 inv ag, GalR3 antagonist)
CC(=O)OC1CC(OC2C(O)CC(OC3C(O)CC(OC4CCC5(C)C(CCC6C5CC(O)C5(C)C(C7=CC(=O)OC7)CCC65O)C4)OC3C)OC2C)OC(C)C1OC1OC(CO)C(O)C(O)C1O (configuration not stated)	NCOA1 inh 87.0, SRC3 inh 90.2, NCOA2 inhibitor 61.2, NR5A2 inv ag 102.6, COUP-TFII inh 78.7 | VP16 Luc counter 51.6 | COUP-TFII conf 76.3
CC(=O)OC1CC2OC3C=C(C)CCC3(C)C1(C)C21CO1 (configuration not stated)	NCOA1 inh 95.5, SRC3 inh 94.7, NCOA2 inhibitor 69.1, NR5A2 inv ag 102.7, COUP-TFII inh 84.8 | VP16 Luc counter 16.6 | COUP-TFII conf 71.8
CN1C[C@H](O)[C@H]2C[C@@H]1c1ccccc1O2	none (no result: NCOA1 inh, SRC3 inh, NR5A2 inv ag)
N#CCCC#N	none (no result: NCOA1 inh, SRC3 inh, NR5A2 inv ag)
O=C(NCCN1CCC2(CC1)C(=O)NCN2c1ccccc1)c1ccc(Cl)cc1	none (no result: NCOA1 inh, SRC3 inh, NR5A2 inv ag)
CC(C)S(=O)(=O)N1Cc2ccc(Br)cc2-n2nncc2C1	none (no result: NCOA1 inh, SRC3 inh, NR5A2 inv ag)
Cc1ccccc1C(=O)NCCN1CCC2(CC1)C(=O)NCN2c1ccccc1	none (no result: NCOA1 inh, SRC3 inh, NR5A2 inv ag)
CC12CC[C@H]3[C@@H](CCC4(O)C[C@H](O)CCC34/C=N/NC(=O)c3ccccc3[N+](=O)[O-])C1(O)CCC2C1=CC(=O)OC1 (some centres not stated)	none
COc1cccc(NC2=NCCS2)c1	none (no result: NCOA1 inh, SRC3 inh, NR5A2 inv ag)

From PubChem
